# Test results from PubChem BioAssay.
# Where “and” joins values, the source holds several entries; their conditions need not be identical. Equal entries are not always repeated. Calls of active or inactive are those of the source.
# How the values were obtained:
# [1] = compound effects on lung adenocarcinoma cell viability – A549, calcein-AM fluorescence, 48 h, basal, profiling panel (AID 1162); conditions: higher = more signal
# [2] = compound effects on differentiated 3T3-L1 adipocyte viability – cell-based, 3T3-L1 adipocytes, calcein-AM fluorescence, 48 h, basal, profiling panel (AID 1163); conditions: 3T3-L1 adipocytes viability, higher = more signal
# [3] = compound effects on hepatocellular carcinoma cell viability – HepG2, calcein-AM fluorescence, 48 h, basal, profiling panel (AID 1164); conditions: higher = more signal
# [4] = compound effects on multiple myeloma cell viability – MM1S, calcein-AM fluorescence, 48 h, basal, profiling panel (AID 1165); conditions: higher = more signal
# [5] = calcein-AM signal in unstimulated myeloma cells – cell-based, calcein-AM fluorescence, 48 h, PK04 Diversity Set, profiling panel (AID 1166); conditions: higher = more signal; RPMI8226 myeloma viability, calcein-AM fluorescence, 48 h unless noted;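 further: cells grown under basal conditions without added stimulus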
# [6] = JC-1 mitochondrial signal, unstimulated HepG2 cells – cell-based, JC-1 fluorescence, 24 h, 100 nL compound, profiling panel (AID 1167); conditions: HepG2 mitochondrial potential, higher = more signal
# [7] = JC-1 mitochondrial signal, unstimulated adipocytes – cell-based, JC-1 fluorescence, 3T3-L1 adipocytes, 24 h, 100 nL compound, profiling panel (AID 1168); conditions: JC-1 mitochondrial fluorescence; higher = more signal, called active from +8 up or from −8 down unless noted
# [8] = JC-1 mitochondrial signal, unstimulated myeloma cells – cell-based, JC-1 fluorescence, RPMI8226, 24 h, 100 nL compound, profiling panel (AID 1169); conditions: higher = more signal; RPMI8226 myeloma, JC-1 mitochondrial potential fluorescence, 24 h unless noted
# [9] = JC-1 mitochondrial signal, unstimulated MM1S myeloma – cell-based, JC-1 fluorescence, 24 h, 100 nL compound, profiling panel (AID 1170); conditions: MM1S mitochondrial potential, higher = more signal
# [10] = resazurin metabolic signal in A549 cells – cell-based, resazurin fluorescence, 24 h, PK04 Diversity Set, profiling panel (AID 1171); conditions: A549 viability; higher = more signal, called active from +8 up or from −8 down unless noted
# Further: test concentration not given here.
Compound,z-score [1],z-score [2],z-score [3],z-score [4],z-score [5],z-score [6],z-score [7],z-score [8],z-score [9],z-score [10]
CC1N(P(=O)(c2ccccc2)c2ccccc2)CC(O)(c2ccccc2)CC12CC2 (stereo not given),-1.2 and -1.31,-0.216 and -0.899,-1.5 and -1.05,-0.187 and -0.545,-1.7 and -1.4,-0.722 and -1.02,-1.04 (inactive) and -1.11 (inactive),0.655 and -0.4,-0.307 and -0.694,0.146 (inactive) and 1.49 (inactive)
OCc1ccc(C2=CC(c3cccs3)N(Cc3cccc(OC(F)(F)F)c3)CC2)cc1 (stereo not given),1.08,0.314,-0.65,-2.61,-0.633,-2.28,0.0997 (inactive),-0.0311,0.518,0.439 (inactive)
COC(=O)[C@@]1(Cc2ccccc2)[C@H]2c3cc(C(=O)N(C)C)[nH]c3C[C@H]2CN1C(=O)c1ccccc1,-1.08,-0.0276,-0.78,0.047,-0.458,-0.592,-0.562 (inactive),0.816,-0.807,0.121 (inactive)
CCCc1cc2c(n1Cc1ccco1)C(C)C1CN(C(=O)c3ccccc3)C(C)(C(=O)OC)C21 (stereo not given),-0.136,0.227,-0.369,-3.24,-2.66,2.35,-1.5 (inactive),0.228,-1.53,-1.36 (inactive)
COC(=O)[C@@]1(Cc2ccccc2)[C@H]2c3cc(C(=O)N(C)C)n(C)c3C[C@H]2CN1C(=O)c1ccccc1,-1.73,-0.537,-0.189,0.0394,-1.19,0.0427,-0.078 (inactive),-0.318,-0.437,0.0026 (inactive)
CCOC(=O)[C@H]1CC=C2C(=O)Oc3ccc(Br)cc3[C@@H]21,-2.46,-0.556,-2.35,-2.9,-3.93,1.36,0.599 (inactive),0.407,0.132,0.234 (inactive)
COC(=O)[C@H]1[C@@H](O)[C@@]2(O)c3c(OC)cc(OC)cc3O[C@@]2(c2ccc(OC)cc2)[C@@H]1c1ccccc1,-2.35,-1.63,-2.23,-3.46,-3.35,-2.69,-0.0573 (inactive),-0.727,-1.19,-4.41 (inactive)
C[C@@H]1OC=C2[C@@H](O)[C@H]3O[C@H]3C(=O)[C@]23[C@H]1[C@H]1C2=C([C@@H](O)[C@H]4O[C@H]4C2=O)[C@@H]3O[C@@H]1C,0.304,0.441,0.0428,-0.297,-0.594,-0.888,-0.3 (inactive),0.0604,0.144,0.703 (inactive)
COC(=O)[C@H]1[C@H](c2ccccc2)C(=O)[C@]2(O)c3ccccc3O[C@@]12c1ccccc1,0.594,0.833,-0.0328,0.391,0.001,0.338,-0.113 (inactive),0.289,-0.0594,-1.73 (inactive)
CCCc1cc2c(n1CCO)C(C)C1CN(C(=O)c3ccccc3)C(C)(C(=O)OC)C21 (stereo not given),-0.981,0.348,0.436,-1.38,-0.875,0.156,-0.962 (inactive),0.719,-0.379,-1.04 (inactive)
COC(=O)C1(C)C=C2C(=C(C)C(=O)C2C)CN1 (stereo not given),-1.32,-0.254,-1.21,0.224,-2.24,-1.57,-0.482 (inactive),0.262,-0.221,-1.62 (inactive)
CCCC[C@@H]1C[C@H]1[C@@H](NP(=O)(c1ccccc1)c1ccccc1)c1ccc(Cl)cc1,-0.656,-1.31,-0.868,-2.05,-4.62,-1.35,-0.729 (inactive),-0.861,-1.11,2.22 (inactive)
CN1CCC(c2ccc(CO)cc2)=CC1c1cccs1 (stereo not given),0.368,-0.393,-0.153,-2.81,-0.157,-1.28,-0.581 (inactive),0.554,-0.277,-0.103 (inactive)
C[C@H]1O[C@H]2C3=C(C(=O)[C@@H]4O[C@@H]4[C@@H]3O)[C@@H]1[C@@H]1[C@@H](C)OC=C3[C@@H](O)[C@H]4O[C@H]4C(=O)[C@]312,0.767,0.439,0.0608,-1.54,-0.168,-0.407,0.407 (inactive),0.692,-0.996,-0.831 (inactive)
COC(=O)[C@H]1C(=O)c2ccccc2O[C@@](C(=O)OC)(c2ccccc2)[C@@H]1c1ccccc1,-0.513,-0.328,0.159,-1.16,-0.144,-0.598,-0.31 (inactive),-0.203,0.271,-0.002 (inactive)
COc1cc2c(cc1O)C(C)N(C)CC2 (stereo not given),1.22,1.01,0.262,-0.853,0.456,0.0836,1.27 (inactive),-0.663,1.07,0.115 (inactive)
